In all, about 200,000 compounds went through this assay and about 18,000 (9%) were called active. Cut-off read from the data, not from the text of the source: active = inhibition above about 50%; inactive = the rest. What follows is part of a selection rich in actives, with near analogues and random picks from the rest.
Assay: Leishmania major promastigote growth inhibition, primary screen (AID 1063);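 note: promastigotes grown with compound for 44 hours at 28 °C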
Details: Leishmania major promastigotes, resazurin fluorescence viability; at 10 µM; stronger effect = higher value

SMILES	inhibition
CCO[C@H]1OC(C(=O)NCc2ccccc2)=C[C@@H](c2coc3ccccc3c2=O)[C@@H]1CCCO	8.75% (inactive)
CCC1CCCCN1C(=O)CSc1nc(C)cc(C)n1 (stereo unspecified)	11.3% (inactive)
COc1cccc(NC(=O)COC(=O)CCOc2ccccc2OC)c1	-0.7% (inactive)
CC(O)CN(Cc1ccc(Cl)cc1)CC(C)O (stereo unspecified)	-7.47% (inactive)
Cc1cccc(C)c1NC(=O)C1CCCN1C(=O)OC(C)(C)C (stereo unspecified)	-5.04% (inactive)
Cc1ccc(NC(=O)CCN2CCc3ccccc3C2)cc1	5.9% (inactive)
CC(=O)n1cc([C@@H]2C=C(C(=O)N3CCN(Cc4ccc5c(c4)OCO5)CC3)O[C@H](OCc3ccc(CO)cc3)C2)c2ccccc21	78.9% (active)
COc1ccccc1C(=O)NN1C(=O)C2C3C=CC(O3)C2C1=O (stereo unspecified)	-5.97% (inactive)
CCSc1nc2c(c(=O)[nH]1)C(c1cccnc1)C(C(=O)OC(C)C)=C(C)N2 (stereo unspecified)	56% (active)
COc1ccc(CC(=O)Nc2cc(S(=O)(=O)N3CCCCC3)ccc2N2CCN(C)CC2)cc1	47% (inactive)
COc1ccc(C(=O)Nc2ccccc2C(=O)N/N=C/c2ccccc2OC)cc1	6.31% (inactive)
CC(C)=CCN1CCN(Cc2ccc(Oc3ncccn3)cc2)CC1CCO (stereo unspecified)	-0.29% (inactive)
Cc1cc(C)c(C#N)c(N2CCC(C(N)=O)CC2)n1	-0.97% (inactive)
Cc1cccc(C2c3[nH]c4ccccc4c3CCN2C(=O)c2cc(-c3cccn3C)n[nH]2)n1 (stereo unspecified)	70.9% (active)
Cc1cc(C)cc(C(=O)NC2C(=O)N3C(C(=O)O)=C(CSc4nnc(C)s4)CSC23)c1 (stereo unspecified)	-0.22% (inactive)
CCn1c(-c2cccnc2Cl)nc2cc(C)c(C)cc21	10% (inactive)
COc1ccc(CCc2nnc(CCC(=O)NCc3cnn(-c4ccccc4C)c3)o2)cc1	6.37% (inactive)
O=C(CSc1nc2ccccc2[nH]1)N/N=C/C=C\c1ccccc1[N+](=O)[O-]	40.1% (inactive)
COC(=O)c1ccc(NC(=S)Nc2cccc(C)n2)cc1	1.93% (inactive)
CCOC(=O)c1ccc(N/C(=N/S(=O)(=O)c2ccccc2)c2ccccc2)cc1	61.3% (active)
CCCc1[nH]nc2c1C(c1ccc(OC)c(Cn3nc(C)c(Br)c3C)c1)C(C#N)=C(N)O2 (stereo unspecified)	41.6% (inactive)
CCC(C)NC(=O)Cn1nc(C(F)(F)F)c2c1CCC2 (stereo unspecified)	-5.4% (inactive)
Oc1oc(-c2ccccc2Br)nc1/C=N/c1ccccn1	-5.62% (inactive)
Cc1ccc(Cl)cc1-c1ccc(/C=N/n2cnnc2)o1	64.2% (active)

SMILES	inhibition
CCOC(=O)c1c(CN(C)C)n(-c2ccccc2)c2cc(Br)c(O)cc12	15.6% (inactive)
c1ccc(CN2CCC(N=C3NN=C(c4ccc5c(c4)OCCO5)CS3)CC2)cc1	75.9% (active)
COc1ccc(-c2csc(Nc3ccccn3)n2)cc1	15.6% (inactive)
O=C1CCCCC(=O)c2ccccc2N1	0.26% (inactive)
O=C(Nc1ccc2nc3n(c(=O)c2c1)CCCCC3)c1ccccc1Cl	0.22% (inactive)
Cc1cccc(C(=O)NCCCN2CCCC2=O)c1	-4.51% (inactive)
C=C(C)C1CC=C(C)/C(=N/NC(=O)CCCNc2cccc(C)c2)C1 (stereo unspecified)	-1.55% (inactive)
Cc1cccc(N(C(=O)Cc2cccs2)C(C(=O)NC2CCCC2)c2ccsc2)c1 (stereo unspecified)	3.72% (inactive)
CCOC(=O)c1c(N)nn(C(=O)c2ccccc2)c1-c1ccccc1	1.03% (inactive)
CCN(CC)CCCSc1nc2ccccc2s1	70.2% (active)
Cc1cc(F)ccc1S(=O)(=O)Nc1ncnc2scc(-c3ccc(F)cc3)c12	64.1% (active)
O=C(Nc1cccc(NC(=O)c2ccco2)c1)c1cnccn1	20.6% (inactive)
O=C(CSc1nnc(-c2cccs2)n1Cc1ccccc1)N1CCc2ccccc2C1	83.6% (active)
O=S(=O)(c1ccccc1)N(CC(O)CN1CCCCC1)c1ccccc1 (stereo unspecified)	45% (inactive)
COc1ccc2oc(=O)c(C(=O)N3CCCC3)cc2c1	-7.26% (inactive)
CN(C)CCN=c1cc(-c2ccccc2)oc2ccc(Cl)cc12	63% (active)
O=C1c2oc3ccc(Br)cc3c(=O)c2C(c2cccc(F)c2)N1CCO (stereo unspecified)	-1.54% (inactive)
CCc1[nH]nc(C(=O)N2CCCC(CNS(=O)(=O)c3cccs3)C2)c1C (stereo unspecified)	-4.31% (inactive)
CSc1ccc(/C=N\NC(=O)CC(=O)NC(C)C)cc1	3.48% (inactive)
COc1ccc(O)c(C(=O)c2cnc3c(c2)c(-c2ccc(F)cc2)c(C#N)c(=O)n3C)c1	52.4% (active)
Cc1cc(-c2ccc(/C=N/n3cnnc3)o2)c([N+](=O)[O-])cc1C	2.14% (inactive)
CNC(=O)NC(=O)C(C)N1CCN(C/C=C/c2ccccc2)CC1 (stereo unspecified)	9.45% (inactive)
Cc1ccc(C(=O)N2CCN(S(=O)(=O)N3CCOCC3)CC2)cc1	-2.24% (inactive)
CCOc1ccc(C(C)C)cc1S(=O)(=O)n1nc(C)cc1C	0.47% (inactive)

SMILES	inhibition
O=C(/C=C/c1ccc(F)cc1)NCCNC(=O)/C=C/c1ccc(F)cc1	-1.31% (inactive)
COC(=O)Cn1cc(/C=C/[N+](=O)[O-])c2ccccc21	27.7% (inactive)
COc1ccc(CN2CCCC(C(=O)c3ccc(Cl)cc3)C2)cc1Cn1cncn1 (stereo unspecified)	32% (inactive)
O=C(O)c1ccc(NC(=O)c2cccs2)cc1	-4.2% (inactive)
COc1ccc(OC)c(S(=O)(=O)NCCC(C)C)c1	-7.99% (inactive)
O=C(NCc1cccs1)C1CCN(S(=O)(=O)c2ccc(Cl)cc2)CC1	-6.16% (inactive)
COc1cc2[nH]c(=O)n(CCC(=O)NC3CCN(Cc4ccccc4)CC3)c(=O)c2cc1OC	-1.95% (inactive)
O=C(NCC1CCCCC1)c1cc(S(=O)(=O)N2CCCCC2)ccc1N1CCOCC1	7.99% (inactive)
Cc1ccc(NC(=O)Cn2cccc2C2=NC(c3ccccc3)CO2)c(C)c1 (stereo unspecified)	77.4% (active)
O=C(CSc1nnc(Nc2ccccc2)s1)Nc1cccnc1Cl	66.3% (active)
Cc1cc(C(=O)OCC(=O)N2c3ccccc3NC(=O)C2(C)C)c(C)n1-c1ccccc1	21.6% (inactive)
O=C(NNC(=S)Nc1ccccc1)c1cccc(S(=O)(=O)N2CCOCC2)c1	-4.58% (inactive)
CC1(C)C(=O)Nc2ccccc2N1C(=O)COC(=O)Cn1cnc2ccccc2c1=O	-3.68% (inactive)
CCOC(=O)c1sc(-c2cccc([N+](=O)[O-])c2)cc1N	4.06% (inactive)
NC(=O)c1ccccc1N(Cc1ccccc1)S(=O)(=O)c1ccccc1	2.81% (inactive)
COc1cccc(-c2nn(-c3ccccc3)cc2/C=C(\C#N)C(=O)NCCCn2ccnc2)c1	100% (active)
Cc1cc(OCCCC(=O)NCCN2C(=O)S/C(=C\c3cccnc3)C2=O)ccc1Cl	42.1% (inactive)
Cc1ccsc1C1C(C#N)=C(N)OC2=C1C(=O)CC(C)(C)C2 (stereo unspecified)	9.53% (inactive)
CCCCC1N2CC3([N+](=O)[O-])CN1CC([N+](=O)[O-])(C2)C3(C)C (stereo unspecified)	-3.35% (inactive)
CCCCNC(=O)Nc1c(C)cc(SC#N)cc1C	-2.51% (inactive)
CC(C)(C)NC(=O)Cn1cnc2cc([N+](=O)[O-])ccc2c1=O	3.94% (inactive)
OC(c1nnc(-c2ccccc2)o1)c1cccs1 (stereo unspecified)	0.18% (inactive)
COc1ccc(CN(Cc2ccco2)S(=O)(=O)c2ccc(S(=O)(=O)N3CCCC3)cc2)cc1	-4.09% (inactive)
COc1ccc(C2C(C(C)=O)=C(O)C(=O)N2CCc2c[nH]c3ccccc23)cc1 (stereo unspecified)	-4.35% (inactive)

SMILES	inhibition
Cc1ccc(NN=C2C(=O)OC(C)(C)OC2=O)c(C)c1	-4.89% (inactive)
CCOC(=O)C1C(=O)C=C(c2ccc(OC)cc2)CC1c1ccco1 (stereo unspecified)	0.83% (inactive)
CCOc1ccc(N2CC(C(=O)NCCN3C(=O)S/C(=C\c4cccnc4)C3=O)CC2=O)cc1 (stereo unspecified)	-4.79% (inactive)
Cc1ccc(S(=O)(=O)N2CCC(N3CCCCCC3)CC2)cc1	95.3% (active)
O=C(/C=C/c1ccco1)Nc1cccc(-c2nc3ccccc3[nH]2)c1	28.8% (inactive)
CCC(C)c1ccc(NC(=S)NCc2ccccn2)cc1 (stereo unspecified)	-0.38% (inactive)
Clc1ncn(CCOc2ccccc2)c1Cl	-6.41% (inactive)
CCN(CC)C(=O)N(CC)Cc1ccccc1	0.88% (inactive)
COc1cc(/C=C(\C#N)C(=O)Nc2ccc3ccccc3c2)c([N+](=O)[O-])cc1OC	-8.56% (inactive)
Cc1cccc(-c2ncc(CN3CCC(CO)(CCCc4ccccc4)CC3)cn2)c1	15.9% (inactive)
O=C(CCN1CCCCC1)N=Nc1c(O)[nH]c2ccccc12	11.4% (inactive)
Cc1ccnc(NC(=O)c2ccc(Cl)c([N+](=O)[O-])c2)c1	28.8% (inactive)
CCSc1sc(CC)cc1C=O	5.02% (inactive)
Cc1ccc(NC(=O)CNCc2ccccn2)cc1S(=O)(=O)N(C)C	6.73% (inactive)
O=C(O)c1cccc(NC(=S)N/N=C/c2c[nH]c3ccccc23)c1	-4.34% (inactive)
CC(Sc1cccc[n+]1[O-])C(=O)Nc1cccc(S(=O)(=O)N2CCOCC2)c1 (stereo unspecified)	-4.48% (inactive)
COc1ccc(C(C)=O)cc1CSc1nc2nc(C)cc(C)n2n1	-4.13% (inactive)
N#Cc1c(-c2ccc(Cl)cc2)c2c([nH]c1=S)CCCC2	-2.73% (inactive)
N/C(Cc1ccc([N+](=O)[O-])cc1)=N\OC(=O)COc1ccc2ccccc2c1	-4.21% (inactive)
COCCNC(=O)/C(C#N)=C/c1nc(N(C)C)n(-c2ccc(F)cc2)c1Cl	10.3% (inactive)
C=CCCC(=O)Nc1nc(C)c(-c2csc(Nc3ccc(Cl)cc3)n2)s1	40.7% (inactive)
Nc1ccc(OCC(O)C[n+]2ccc(CCS(=O)(=O)[O-])cc2)cc1 (stereo unspecified)	-3.78% (inactive)
Cc1cccc(C(=O)NCC(=O)OCC(=O)N2CC3(C)CC2CC(C)(C)C3)c1 (stereo unspecified)	43.9% (inactive)
C/C(=N\NC(=O)Cc1ccc(Cl)cc1)c1ccccn1	100% (active)
